Compound activity as filed in PubChem BioAssay.
Only some compounds are listed: those with a hit (about 1.3% of all), similar ones and a draw of the others.
gsp antagonist: antagonists of gsp mutant (McCune-Albright syndrome); gsp-mutant cells, cAMP HTRF, 30 min; Potency, µM (doses to about 76.9 µM), inactives show at the top dose activity change, negative = inhibition, usual class: inhibitors; actives 0.4% (n = 340,000); calls by dose curve; cell line not stated here;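 note: intracellular cAMP measured with PDE inhibitor Ro 20-1724 present during compound exposure; potency is the fitted concentration of half-maximal effect; % is set by controls: 0 for no effect and ±100 for the full control effect; nearly all actives have a fitted effect of over 65% in size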
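HTRF cAMP read-out (cAMP-d2 plus anti-cAMP antibody-K in lysis buffer, 30 min RT). Before lysis, cells are exposed to compounds with […] for 30 min at 37C in DPBS containing Ca/Mg, BSA and Tween 20.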
gsp ag: gsp mutant agonism | gsp mutant cells, cAMP HTRF, 30 min | Potency, µM (series often up to 76.9 µM), without a hit: at the top dose activation (cAMP increase), most hits filed as activators | actives 0.13% (n = 340,000) | AID 624287; active = well fitted activation curve with a large enough effect; inconclusive = small, poorly fitted or top-dose-only effect, or another doubt; inactive = no such curve, though single readings can be large or run the other way; cell line not stated here;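 note: phosphodiesterase inhibitor Ro 20-1724 added with compounds to block cAMP breakdown; potency is the fitted concentration of half-maximal effect; nearly all actives have a fitted effect of over 60% in size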
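Cells stably selected in G418 were plated at 2000/well, grown 16-24 hr, then given compounds in DMSO with the PDE inhibitor […] (300 uM solution added) for 30 min at 37C; cAMP was read by HTRF.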
pAkt inh: inhibitors of Akt phosphorylation; AID 651550; actives 0.32% (n = 360,000); activity change, % for hits at 50 µM; Neuro2A IGF-stimulated pAkt S473 HTRF, 20 min; active compounds read low; in the data active = activity change below about -80%; inconclusive = mostly about -51% to -80%; note: % is set by controls: 0 for no effect and ±100 for the full control effect
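Neuro2A cells (4,500/well, DMEM with 0.5% FBS) were treated with compound at a single 50 µM final concentration, stimulated with 6 nM IGF for 20 min at 37 °C, and lysed. Phospho-Akt Ser473 was read by HTRF as 665/615 ratio ×10^4.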
RXFP1 antag: antagonists of human relaxin receptor RXFP1 | Q9HBX9 | HEK293-RXFP1, relaxin-stimulated cAMP HTRF, 30 min; active compounds read low | activity change, negative = inhibition, % at 57.5 µM | actives 0.59% (n = 350,000) | AID 1259400;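 active = activity change of -60% or lower, but not beyond a set lower limit; inconclusive = change between -60% and -40%, or beyond the set limit; inactive = change above -40%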; note: % is set by controls: 0 for no effect and ±100 for the full control effect
Target sequence (Q9HBX9 whole entry, looked up): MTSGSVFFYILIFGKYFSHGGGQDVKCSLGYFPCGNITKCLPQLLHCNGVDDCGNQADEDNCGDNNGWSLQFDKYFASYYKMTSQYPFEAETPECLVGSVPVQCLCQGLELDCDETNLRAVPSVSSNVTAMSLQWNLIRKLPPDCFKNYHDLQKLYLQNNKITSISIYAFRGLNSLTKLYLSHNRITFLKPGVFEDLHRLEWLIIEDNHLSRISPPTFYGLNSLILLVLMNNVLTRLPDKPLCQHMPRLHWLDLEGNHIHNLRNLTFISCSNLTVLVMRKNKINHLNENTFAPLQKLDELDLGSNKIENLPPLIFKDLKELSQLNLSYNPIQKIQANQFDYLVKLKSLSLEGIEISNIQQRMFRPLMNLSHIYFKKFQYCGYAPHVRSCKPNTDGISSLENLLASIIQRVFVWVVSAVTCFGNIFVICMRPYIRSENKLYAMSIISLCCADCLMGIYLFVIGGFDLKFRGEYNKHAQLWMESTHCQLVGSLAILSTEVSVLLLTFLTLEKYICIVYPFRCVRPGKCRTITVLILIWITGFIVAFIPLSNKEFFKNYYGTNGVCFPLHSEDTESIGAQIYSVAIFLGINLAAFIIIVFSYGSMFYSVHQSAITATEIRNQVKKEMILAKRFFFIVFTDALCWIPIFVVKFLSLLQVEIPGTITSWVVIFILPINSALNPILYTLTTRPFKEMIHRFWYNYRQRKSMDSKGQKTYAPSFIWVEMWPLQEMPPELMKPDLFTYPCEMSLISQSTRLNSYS
RXFP1 ag: agonists of human relaxin receptor RXFP1 | Potency, µM (doses to about 57.5 µM), for the others: at the highest dose activation, hits mostly activators | AID 2676 | actives 0.3% (n = 370,000) | HEK293T-RXFP1 cAMP TR-FRET, 30 min; response scale: percent of porcine relaxin response, buffer zero; active = well fitted activation curve with a large enough effect; inconclusive = small, poorly fitted or top-dose-only effect; note: potency is the fitted concentration of half-maximal effect; % is set by controls: 0 for no effect and ±100 for the full control effect; nearly all actives have a fitted effect of over 60% in size
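HEK293 cells stably expressing RXFP1, treated 30 min at 37C with compounds plus PDE4 inhibitor Ro 20174; cAMP measured by HTRF TR-FRET. Normalized to buffer and 29 nM porcine relaxin; EC50 by Hill fit.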
TSHR antagonist: antagonists of human thyroid stimulating hormone receptor; TSHR-expressing cells, TSH-stimulated cAMP HTRF, 2 h; active compounds read low; activity change, negative = inhibition, % at 11.5 µM; AID 504810; actives 0.2% (n = 330,000); P16473;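 active = activity change below a set negative limit, meaning inhibition stronger than a set level, cut at about -70% in these data; inconclusive = activity change between two set negative limits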; note: % is set by controls: 0 for no effect and ±100 for the full control effect
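Competitive HTRF cAMP read-out (cryptate anti-cAMP antibody, cAMP-d2; 30 min, room temperature) in freshly harvested TSHR cells. Compounds added before TSH at EC80 (4nM final), followed by 2 hours' incubation at 37 deg C.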
Numbers without * were called inactive; i = inactive; ? = inconclusive; . = no result shown; [ ] = another dose, or the depositor's remark.

SMILES	gsp antagonist	gsp ag	pAkt inh	RXFP1 antag	RXFP1 ag	TSHR antagonist
Cc1nn(-c2nc(-c3ccco3)cc(C(F)(F)F)n2)c(C)c1Cl	12.2%	-37.1%	-115.9%*	-3.4	0.9%	-8.3
Cc1cccc(C)c1NC(=O)CCCSc1nnc(-c2ccco2)o1	16.4%	5.9%	-110.9%*	-12.4	3.2%	-0.6
CC1(C)CC(NC(=O)COc2ccc3ccccc3c2)CC(C)(C)N1	3.3%	-4.2%	-115.1%*	-2.0	1.0%	9.9
O=S(=O)(c1cccc(Br)c1)N1CCN(c2ccnc3cc(Cl)ccc23)CC1	-19.6%	1.5%[15.4 µM]	i	-4.4	-0.5%	-25.7
COCCCn1c(-c2ccccc2)nc2ccccc2c1=O	-1.2%	-4.1%	-120.6%*	-11.1	2.1%	-1.7
Cc1ccc(-n2nc3c(=O)n(CC(=O)NCCc4ccc(Cl)cc4)nc(C)c3c2C)cc1	-17.0%	28.1%	i	3.5	4.0%	9.5
Cc1ccc(C(=O)Cn2nnc(-c3cccs3)n2)cc1	50.1µM*	?	i	4.4	5.5%	2.0
CCN(CC)c1ccc(N=Cc2ccccc2[N+](=O)[O-])cc1	?	-23.3%[15.4 µM]	i	-67.6*	-3.7%	-11.5
COc1ccc(OC)c(NS(=O)(=O)c2ccc3[nH]c4c(c3c2)CCCCC4)c1	.	.	.	.	-1.3%	.
COc1cccc(CN(CC(=O)NC2CCCCC2)C(=O)c2csnn2)c1	1.8%	19.2%	i	-25.6	-1.3%	9.9
COc1ccc(OC)c2c(N3CC(C)OC(C)C3)cc(C(F)(F)F)nc12 (stereo unspecified)	-0.7%	4.7%	-114.2%*	-6.7	3.9%	4.6
CC(C)c1ccccc1NC(=O)c1ccccc1NC(=O)C1CCCCC1	-11.4%	29.4%	i	-14.6	0.7%	133.2
O=c1n(-c2ccc(Br)cc2)cnn1-c1ncccc1[N+](=O)[O-]	.	3.7%[15.4 µM]	i	4.8	3.4%	-3.5
O=C(CNC(=O)N1CC(=O)Nc2ccccc21)NCc1ccccc1Cl	3.6%	-1.3%	i	-60.9*	-1.2%	3.1
O=C(Nc1ccc(Oc2ccccc2)cc1)C1CCN(S(=O)(=O)c2ccccc2)CC1	.	.	.	-22.5	-0.5%	.
CCOC(=O)Cn1cccc1-c1nc(-c2ccc(OC)cc2)c(-c2ccc(OC)cc2)s1	.	.	.	-19.8	.	.
CCc1cccc(NC(=O)CN2c3ccccc3S(=O)(=O)c3ccccc32)c1	.	.	.	-17.0	0.4%	.
Cc1nc2cccnc2n1-c1cccc(C(=O)N2CCN(c3ccc(Cl)cc3)CC2)c1	.	.	.	?	13.5%	.
COc1ccc2[nH]c(C(=O)O)c(NS(=O)(=O)c3ccc(Cl)s3)c2c1	-8.0%	-51.5%	-88.0%*	-6.9	1.6%	-2.8
CCOC(=O)C1CCCN(S(=O)(=O)c2c(C)c(C)cc(C)c2C)C1 (stereo unspecified)	7.08µM*	-2.0%	i	-14.8	-0.6%	-13.0
Cc1cc(CCCOc2c(C)cc(-c3noc(C(F)(F)F)n3)cc2C)on1	.	.	.	-28.8	.	.
Oc1ccc(/C=N/Nc2nc(-c3ccc(Cl)cc3)cc(C(F)(F)F)n2)cc1	?	23.2%	i	-61.3*	0.7%	6.0
COc1cc(Nc2c(C#N)cnc3cc(OCCCN4CCN(C)CC4)c(OC)cc23)c(Cl)cc1Cl	.	.	.	-12.8	.	.
O=C(OCC(=O)N1CCN(c2ccccc2)CC1)c1cccc(Cl)c1	-0.2%	19.0%	-113.2%*	-18.6	0.8%	19.7
Cc1ccc(-c2nnc(SCC(=O)Nc3sc(C)c(C)c3C#N)n2C)cc1	-8.1%	-4.4%	i	2.8	2.4%	-6.7
COc1ccc(NC(=O)CCn2cnnn2)cc1	.	.	.	0.7	-1.2%	.
